Out of some 420,000 compounds screened, about 50,000 (12%) were called active. Inconclusive results (about 26%) are left out. This is one part of a sample in which actives are shown more often than they occur. Values without a mark were called inactive. The call rests on the fitted dose curve; in most records, active means well fitted inhibition curve with a large enough effect; inconclusive means small, poorly fitted or top-dose-only effect; inactive means flat fitted curve, though single readings scatter.

61 compounds from PubChem BioAssay AID686979 (National Center for Advancing Translational Sciences (NCATS), 2013) can be followed below.
On the % scale 0 is the no-effect control and ±100 the full control effect; potency means the concentration at half of the fitted maximal effect.

The assay in a line: qHTS for Inhibitors of human tyrosyl-DNA phosphodiesterase 1 (TDP1): qHTS in cells in presence of CPT. Further: nearly all actives have a fitted effect of over 55% in size. Conditions: chicken DT40 Tdp1-/-;hTDP1 cells + 20 nM CPT, ATP luminescence, 48 h; series mostly up to 46.2 µM; activity change, negative = growth inhibition: at the top concentration. A digest of the protocol: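 Cell growth measured by CellTiter-Glo luminescence after a minimum 48 h, 37 C compound exposure with 20 nM CPT in Tdp1-knockout DT40 cells stably expressing hTDP1, seeded 400/well; qHTS titration format.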
Take `CCOc1ccc(NC(=S)N2CCCCCC2)cc1`: the “activity change, negative = growth inhibition” value is 17.1%.
Turning to `CN(Cc1cccs1)C(=O)Cc1c[nH]c2ccccc12`, the “activity change, negative = growth inhibition” value is -21.4%.
For `COc1ccc(C(=NN)c2ccc(OC)cc2)cc1`, the “activity change, negative = growth inhibition” value was 4.73%.
With `O=C(NNC(=O)c1ccc(Cl)nc1)c1ccc(Br)cc1`, the “activity change, negative = growth inhibition” value is 10.8%.
Turning to `O=C(OCc1ccc([N+](=O)[O-])cc1)c1ccccn1`, the “activity change, negative = growth inhibition” value is 7.01%.
For the compound `CCOc1ccc2nc(Nc3nc4ccc(NC(C)=O)cc4s3)sc2c1`, the Potency is 18.4 µM (active).
In the case of `Cc1cc(S(=O)(=O)NC2CCCC2)ccc1-n1cnnn1`, the “activity change, negative = growth inhibition” value was -15.2%.
As to `COc1ccc2c(c1)CCc1c(C(=O)Nc3c(C)n(C)n(-c4ccccc4)c3=O)noc1-2`, the “activity change, negative = growth inhibition” value was -5.03%.
Still for that read-out and setting: the result for `O=C(CSC1=Nc2ccccc2C2=NC(CC(=O)NCc3ccco3)C(=O)N12)NCc1ccco1` (stereo unspecified) reads -13.9%; that for `O=C(CO/N=C/c1ccc(OC(F)F)cc1)NCc1ccc(F)cc1`, -2.12%.
On to `Cc1cccc(NC(=O)CSC(N)=O)c1C`, for which the Potency was 25.9 µM (active).
For `CC(=O)Nc1ccc(OCC(=O)NCc2ccc(C)cc2)cc1`, the “activity change, negative = growth inhibition” value was 1.79%.
Still for that read-out and setting: to `CCOc1ccccc1NC(=O)C1CCCN(C(=O)Nc2ccccc2)C1` (stereo unspecified) belongs -4%.
On to `C=CCn1c(SCC(=O)Nc2nc3ccccc3s2)nnc1-c1ccccc1O`, for which the “activity change, negative = growth inhibition” value was -15.4%.
For `Cc1ccccc1NC(=O)Cc1nc(COC(=O)CNC(=O)c2ccc(Cl)cc2Cl)cs1`, the “activity change, negative = growth inhibition” value was -6.01%.
Take `Cc1cc(C(=O)CSc2nc(N)cc(=O)[nH]2)c(C)n1CCc1ccc(Cl)cc1`: the Potency was 16.4 µM (active).
Consider `O=C(Nc1cccc(Cl)c1)C1CCCN(c2cnccn2)C1` (stereo unspecified), for which the “activity change, negative = growth inhibition” value is -16.5%.
In the case of `CC(=O)OC(COc1ccc(F)cc1)Cn1cnc2ccccc21` (stereo unspecified), the “activity change, negative = growth inhibition” value was -18.6%.
In the case of `Cc1nn(-c2ccccc2)c(C)c1/C=N/NC(=O)CSc1nc2ccccc2c(=O)n1-c1ccccc1`, the Potency was 16.4 µM (active).
For `CC(=O)Nc1ccc(Nc2c3ccccc3nc3ccccc23)cc1`, the Potency was 0.326 µM (active).
In the case of `Cc1c(Br)cc(C(=O)N2CCCCCC2)c(C)c1C`, the “activity change, negative = growth inhibition” value was -29.8%.
The same measure, in the same setting: the result for `CC1CCCN(Cc2c(O)ccc3c(=O)c(Oc4ccc(C(C)(C)C)cc4)c(C(F)(F)F)oc23)C1` (stereo unspecified) reads -18.6%; that for `CCOC(=O)C1CCN(C(=O)COc2cc(C)c(Br)c(C)c2)CC1`, -20.6%.
On to `CCOc1cccc2cc(-c3cn4c(n3)sc3cc(C)ccc34)c(=O)oc12`, for which the “activity change, negative = growth inhibition” value was -17.8%.
Consider `CCOC(=O)c1c(C)[nH]c(C(=O)OCC(=O)N2CCCC2=O)c1C`, for which the “activity change, negative = growth inhibition” value is -0.234%.
On the same count and under the same terms, to `O=C(CN1CCC(O)(c2ccccc2)CC1)Nc1ccc2c(c1)OCCO2` belongs -0.373%.
As for `CC(=O)NCCC(=O)Nc1cc(S(=O)(=O)N2CCOCC2)ccc1N1CCOCC1`, the “activity change, negative = growth inhibition” value was 17%.
The same measure, in the same setting: to `COc1cc(CNCCSc2nnnn2C)ccc1OCc1c(F)cccc1Cl` belongs -28.8%; to `O=C(NCCc1ccc(Cl)cc1)C1CC(=O)N(C2CCCCC2)C1` (stereo unspecified), -11.4%.
Turning to `CCc1ccc(NC(=O)Cn2ncn3c(cc4ccccc43)c2=O)cc1`, the “activity change, negative = growth inhibition” value is -23.6%.
Regarding `COc1ccc(C)cc1-n1nnnc1SCc1nc2ccccc2c(=O)[nH]1`, the Potency was 13 µM (active).
As to `CCOC(=O)Cc1ccc(NC(=O)Nc2c[nH]c(=O)[nH]c2=O)cc1`, the “activity change, negative = growth inhibition” value is -22%.
Same read-out and setting: to `NC(=O)N/N=C\c1cccs1` belongs -2.34%; to `CCOC(=O)Nc1ccc(NC(=O)OCC)cc1`, -20.3%.
Same read-out and setting: to `CCC(C)c1ccccc1N1CC(C(=O)N2CCN(S(=O)(=O)c3ccc(F)cc3)CC2)CC1=O` (stereo unspecified) belongs -14.4%.
Turning to `CCOc1ccc(-c2n[nH]c(C)c2-c2ccccn2)c(O)c1`, the “activity change, negative = growth inhibition” value is -18.7%.
For the compound `CC(C)c1nc2cc(C(=O)NC(C)c3cnn(C)c3)ccc2o1` (stereo unspecified), the “activity change, negative = growth inhibition” value was 4.73%.
Same read-out and setting: the result for `COc1ccccc1OCc1nnc(SCC(N)=O)n1-c1ccccc1` reads 12.4%; that for `CC1CCN(c2ccc([N+](=O)[O-])cc2C(N)=O)CC1`, -6.2%.
In the case of `Cc1cc(C)nc(S/C=C/C(=O)c2ccccc2)n1`, the Potency was 2.06 µM (active).
Consider `Cc1ccnc(NC(=O)C2CCN(S(=O)(=O)c3c(C)c(C)cc(C)c3C)CC2)c1`, for which the “activity change, negative = growth inhibition” value is 26.2%.
On to `NS(=O)(=O)c1ccc(CCNc2nc(C(F)(F)F)nc3ccccc23)cc1`, for which the “activity change, negative = growth inhibition” value is -27.3%.
Still for that read-out and setting: the result for `COc1ccc(/C=N/N(C)C2=NS(=O)(=O)c3ccccc32)cc1OC` reads 4.29%; that for `Cc1ccc(CC(=O)N(C)CC(=O)N(CC(C)C)c2c(N)n(CC(C)C)c(=O)[nH]c2=O)cc1C`, 2.72%; that for `ClC/C=C/C[n+]1ccccc1Cl`, -26.5%.
Turning to `Cc1cc2c(cc1C)[n+](C)cn2CC(O)COCC1CC=CCC1` (stereo unspecified), the Potency was 8.2 µM (active).
Turning to `CC(=O)c1c(C)[nH]c(C(=O)N2CCN(S(=O)(=O)c3ccc(F)c(F)c3)CC2)c1C`, the Potency was 0.231 µM (active).
As for `Cc1cccc(-c2nnc(SC(C)C(=O)Nc3ccccc3)n2C)c1` (stereo unspecified), the “activity change, negative = growth inhibition” value was -10.2%.
Turning to `c1ccc2cc3[nH]c(CN4CCCCC4)nc3cc2c1`, the “activity change, negative = growth inhibition” value was -8.01%.
In the case of `Cc1cnc(-n2ncc(C(=O)N3CCN(C(C)C)CC3)c2-c2ccco2)nc1-c1ccc(F)cc1`, the “activity change, negative = growth inhibition” value was -0.952%.
`COc1ccc(Nc2ncnc3sc(-c4ccccc4)cc23)c(OC)c1`: the “activity change, negative = growth inhibition” value is -21.8%.
Turning to `CCCN1CCN(CCCNC(=O)Cn2nc(CC)n3c(cc4occc43)c2=O)CC1`, the “activity change, negative = growth inhibition” value was -3.5%.
`O=C(Nc1ccccc1)Nc1nc2ccccc2s1`: the “activity change, negative = growth inhibition” value is 1.18%.
On to `CN(Cc1cccnc1)C(=O)c1cc(COc2ccc3ncccc3c2)on1`, for which the Potency was 4.61 µM (active).
Same read-out and setting: the result for `CC(C)CCNC(=O)Cn1c(=O)oc2cc(S(=O)(=O)N3CC(C)CC(C)C3)ccc21` (stereo unspecified) reads 23.1 µM (active).
Regarding `COc1cc(OC)nc(N/N=C(\c2ccccc2)c2ccncc2)n1`, the “activity change, negative = growth inhibition” value is -0.201%.
As to `Cc1nn(CC#N)c(=O)n1N(C)c1ncc(C(F)(F)F)cc1Cl`, the “activity change, negative = growth inhibition” value was 10.2%.
In the case of `Cc1ccc(Cl)cc1NC(=O)NC1COc2ccccc2C1` (stereo unspecified), the “activity change, negative = growth inhibition” value is -8.08%.
Same read-out and setting: to `CC(CO)N1CCS(=O)(=O)CC1` (stereo unspecified) belongs 9.38%.
Take `CCOC(=O)c1[nH]c(C)c(C(=O)OCC(=O)N2c3ccccc3CC2C)c1C` (stereo unspecified): the “activity change, negative = growth inhibition” value is -30.2%.
Regarding `O=C(Nc1ncccc1O)c1ccc(S(=O)(=O)N2CCCC2)cc1`, the Potency is 14.6 µM (active).
